# Test results from PubChem BioAssay (Tox21).
# Activity calls are given as the source filed them. Calls come from the whole dose curve; as a rule, active = well fitted curve in the direction sought with a large enough effect in the repeat runs; inconclusive = weak or mixed curves; inactive = flat fitted curve, though single readings scatter.
# Experiment: qHTS assay to test for compound auto fluorescence at 535 nm (green) in HEK293 cell free culture (AID 720682)
# Conditions: cell-free medium, green autofluorescence 485/535 nm, hits give high values; series mostly up to 46 µM; activity change: at the top concentration
# Method in brief: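 Each library compound, or DMSO control, is added by pintool to medium alone, comprising DMEM and 10% FBS. Emission at 535 nm following 485 nm excitation is quantified against fluorescein.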
# % is set by controls: 0 for no effect and ±100 for the full control effect.
Structure (SMILES),activity change,outcome
CC12CCC(C1)C(C)(C)C2=O (centres undefined),0.115% (inactive),–
CCCCCCCC/C=C\CCCCCCCC(=O)N(CCO)CCO,-0.0237% [at 91.3 µM] (inactive),–
C[C@H](O)CN(C)C,0.0414% (inactive),–
C[C@H](Cc1ccc(O)c(O)c1)[C@@H](C)Cc1ccc(O)c(O)c1,0.0217% (inactive),–
CCCOC(=O)c1ccc(O)cc1,–,inactive
NCC1CCC(C(=O)O)CC1 (centres undefined),-0.0119% [at 18.6 µM] (inactive),–
CN(C)CCc1c[nH]c2ccc(Cn3cncn3)cc12,0.122% (inactive),–
CN(Cc1ccccc1)Cc1ccccc1,0.101% (inactive),–
CN1C(=O)C[C@@H](C(=O)N[C@@H](Cc2cnc[nH]2)C(=O)N2CCC[C@H]2C(N)=O)NC1=O,-0.0787% (inactive),–
O=C(N[C@H](CO)[C@H](O)c1ccc([N+](=O)[O-])cc1)C(Cl)Cl,–,inactive
COc1cc(NS(C)(=O)=O)ccc1Nc1c2ccccc2nc2ccccc12,0.174% (inactive),–
N[C@@H](Cc1ccc(O)c(O)c1)C(=O)O,0.0169% (inactive),–
CCCn1c(=O)[nH]c(=O)c2[nH]cnc21,0.076% (inactive),–
N=C(N)c1ccc(/C=C/c2ccc(C(=N)N)cc2O)cc1,0.0068% (inactive),–
O=C1c2ccccc2-c2n[nH]c3cccc1c23,0.29% (inactive),–
O=C1CC[C@@H](C(=O)N[C@H]2C[C@@H]2c2ccccc2)N1,-0.0446% (inactive),–
CC12CCC(C[N+](C)(CCC[N+](C)(C)C)C1)C2(C)C (centres undefined),0.0689% (inactive),–
CC(O)(c1ccc(Cl)cc1)c1ccc(Cl)cc1,0.0287% [at 91.3 µM] (inactive),–
CC(C)(COP(=O)(O)OP(=O)(O)OC[C@H]1O[C@@H](n2cnc3c(N)ncnc32)[C@H](O)[C@@H]1OP(=O)(O)O)C(O)C(=O)NCCC(=O)NCCS (some centres undefined),-0.106% (inactive),–

Structure (SMILES),activity change,outcome
CN=C(N)NCCC[C@H](N)C(=O)O,–,inactive
Cc1cc(CC(C)CC(C)(C)C)n(O)c(=O)c1 (centres undefined) (tested in a mixture with another compound),0.0437% (inactive),–
O=P(O)(O)CP(=O)(O)O,-0.039% (inactive),–
CC(=O)OCC(=O)[C@@]1(O)CC[C@H]2[C@@H]3C[C@H](C)C4=CC(=O)C=C[C@]4(C)[C@H]3[C@@H](O)C[C@@]21C,0.0083% (inactive),–
CCCOC(=O)c1ccccc1O,-0.0401% (inactive),–
CCCCCCCCCCCCCCCCCCNC(=O)OC1CCN(C(=O)OC[C@H](COC(=O)N(Cc2cccc[n+]2CC)C(=O)c2ccccc2OC)OC)CC1,0.0167% (inactive),–
CC(Cc1ccc(O)c(O)c1)C(C)Cc1ccc(O)c(O)c1 (centres undefined),0.118% [at 91.3 µM] (inactive),–
CCCCCCCC[N+](C)(C)CCCCCCCC,–,inactive
CC(CNC(=O)c1cccnc1)NC(=O)c1cccnc1 (centres undefined),0.0194% (inactive),–
O=C(O)COc1ccccc1/C=N/NC(=O)c1ccncc1,0.019% (inactive),–
O=C(O)CCCC/C=C(\c1ccccc1)c1cccnc1,-0.114% (inactive),–
CCC1OC(=O)C[C@@H](O)[C@H](C)[C@@H](O[C@@H]2O[C@H](C)C[C@H](N(C)C)[C@H]2O)[C@@H](CC=O)C[C@@H](C)C(=O)/C=C/[C@]2(C)OC2C1C (some centres undefined),–,inactive
SC1CCCCC1,0.0485% [at 95.7 µM] (inactive),–
NC[C@H]1O[C@H](O[C@H]2[C@H](O)[C@@H](O[C@H]3O[C@H](CO)[C@@H](O)[C@H](N)[C@H]3O)[C@H](N)C[C@@H]2N)[C@H](N)C[C@@H]1O,-0.0046% [at 18.6 µM] (inactive),–
NCC[C@H](O)C(=O)N[C@@H]1C[C@H](N)[C@@H](O[C@H]2O[C@H](CN)CC[C@H]2N)[C@H](O)[C@H]1O[C@H]1O[C@H](CO)[C@@H](O)[C@H](N)[C@H]1O,0.0075% (inactive),–
CN1[C@@H](CC(=O)c2ccccc2)CCC[C@H]1C[C@H](O)c1ccccc1,-0.0122% (inactive),–
CN1CCN(CCCN2c3ccccc3Sc3ccc(Cl)cc32)CC1,0.0889% (inactive),–
CCCCCCCCCC[N+](C)(CCCCCCCCCC)CCC[Si](OC)(OC)OC,-0.0567% [at 91.3 µM] (inactive),–

# Experiment: qHTS assay to test for compound auto fluorescence at 590 nm (red) in HEK293 cell free culture (AID 720683)
# Conditions: cell-free medium autofluorescence, Ex540/Em590 red; series mostly up to 46 µM; fluorescence, % of fluorescent control: at the top concentration
# Method in brief: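 Cell-free wells of DMEM with 10% FBS received compound, and intrinsic fluorescence was read at excitation/emission 540/590 nm. Values expressed as equivalence to Rose Bengal sodium.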
Structure (SMILES),"fluorescence, % of fluorescent control",outcome
CC12CCC(C1)C(C)(C)C2=O (centres undefined),-0.142% (inactive),–
CCCCCCCC/C=C\CCCCCCCC(=O)N(CCO)CCO,0.0674% [at 91.3 µM] (inactive),–
C[C@H](O)CN(C)C,-0.714% (inactive),–
C[C@H](Cc1ccc(O)c(O)c1)[C@@H](C)Cc1ccc(O)c(O)c1,-0.762% (inactive),–
CCCOC(=O)c1ccc(O)cc1,–,inactive
NCC1CCC(C(=O)O)CC1 (centres undefined),-0.0568% [at 18.6 µM] (inactive),–
CN(C)CCc1c[nH]c2ccc(Cn3cncn3)cc12,-0.223% (inactive),–
CN(Cc1ccccc1)Cc1ccccc1,0.108% (inactive),–
CN1C(=O)C[C@@H](C(=O)N[C@@H](Cc2cnc[nH]2)C(=O)N2CCC[C@H]2C(N)=O)NC1=O,-0.404% (inactive),–
O=C(N[C@H](CO)[C@H](O)c1ccc([N+](=O)[O-])cc1)C(Cl)Cl,–,inactive
COc1cc(NS(C)(=O)=O)ccc1Nc1c2ccccc2nc2ccccc12,-0.0899% (inactive),–
N[C@@H](Cc1ccc(O)c(O)c1)C(=O)O,0.139% (inactive),–
CCCn1c(=O)[nH]c(=O)c2[nH]cnc21,-0.204% (inactive),–
N=C(N)c1ccc(/C=C/c2ccc(C(=N)N)cc2O)cc1,-0.0694% (inactive),–
O=C1c2ccccc2-c2n[nH]c3cccc1c23,0.727% (inactive),–
O=C1CC[C@@H](C(=O)N[C@H]2C[C@@H]2c2ccccc2)N1,0.103% (inactive),–
CC12CCC(C[N+](C)(CCC[N+](C)(C)C)C1)C2(C)C (centres undefined),0.364% (inactive),–
CC(O)(c1ccc(Cl)cc1)c1ccc(Cl)cc1,0.0528% [at 91.3 µM] (inactive),–
CC(C)(COP(=O)(O)OP(=O)(O)OC[C@H]1O[C@@H](n2cnc3c(N)ncnc32)[C@H](O)[C@@H]1OP(=O)(O)O)C(O)C(=O)NCCC(=O)NCCS (some centres undefined),0.229% (inactive),–

Structure (SMILES),"fluorescence, % of fluorescent control",outcome
CN=C(N)NCCC[C@H](N)C(=O)O,–,inactive
Cc1cc(CC(C)CC(C)(C)C)n(O)c(=O)c1 (centres undefined) (tested in a mixture with another compound),-0.189% (inactive),–
O=P(O)(O)CP(=O)(O)O,0.746% (inactive),–
CC(=O)OCC(=O)[C@@]1(O)CC[C@H]2[C@@H]3C[C@H](C)C4=CC(=O)C=C[C@]4(C)[C@H]3[C@@H](O)C[C@@]21C,-0.0931% (inactive),–
CCCOC(=O)c1ccccc1O,-0.126% (inactive),–
CCCCCCCCCCCCCCCCCCNC(=O)OC1CCN(C(=O)OC[C@H](COC(=O)N(Cc2cccc[n+]2CC)C(=O)c2ccccc2OC)OC)CC1,-0.739% (inactive),–
CC(Cc1ccc(O)c(O)c1)C(C)Cc1ccc(O)c(O)c1 (centres undefined),0.486% [at 91.3 µM] (inactive),–
CCCCCCCC[N+](C)(C)CCCCCCCC,–,inactive
CC(CNC(=O)c1cccnc1)NC(=O)c1cccnc1 (centres undefined),-0.0932% (inactive),–
O=C(O)COc1ccccc1/C=N/NC(=O)c1ccncc1,-0.0973% (inactive),–
O=C(O)CCCC/C=C(\c1ccccc1)c1cccnc1,-0.0556% (inactive),–
CCC1OC(=O)C[C@@H](O)[C@H](C)[C@@H](O[C@@H]2O[C@H](C)C[C@H](N(C)C)[C@H]2O)[C@@H](CC=O)C[C@@H](C)C(=O)/C=C/[C@]2(C)OC2C1C (some centres undefined),–,inactive
SC1CCCCC1,0.0081% [at 95.7 µM] (inactive),–
NC[C@H]1O[C@H](O[C@H]2[C@H](O)[C@@H](O[C@H]3O[C@H](CO)[C@@H](O)[C@H](N)[C@H]3O)[C@H](N)C[C@@H]2N)[C@H](N)C[C@@H]1O,0.493% [at 18.6 µM] (inactive),–
NCC[C@H](O)C(=O)N[C@@H]1C[C@H](N)[C@@H](O[C@H]2O[C@H](CN)CC[C@H]2N)[C@H](O)[C@H]1O[C@H]1O[C@H](CO)[C@@H](O)[C@H](N)[C@H]1O,0.0684% (inactive),–
CN1[C@@H](CC(=O)c2ccccc2)CCC[C@H]1C[C@H](O)c1ccccc1,0.426% (inactive),–
CN1CCN(CCCN2c3ccccc3Sc3ccc(Cl)cc32)CC1,-0.173% (inactive),–
CCCCCCCCCC[N+](C)(CCCCCCCCCC)CCC[Si](OC)(OC)OC,0.127% [at 91.3 µM] (inactive),–
